In the library only some 1.1% were active in any assay of this set; here they are far more common.
FAS-TE inh: blocks the thioesterase domain of human fatty acid synthase | hit rate 0.67% among 360,000 | recombinant FAS-TE, OMFH fluorogenic substrate, fluorescence endpoint | inhibition, % at 15 µM | AID 602261 | P49327;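 active means compounds whose normalised, plate-corrected inhibition of enzyme fluorescence in the single-dose primary screen is 50% or more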
aDG glyco act: alpha-DG glycosylation activation | Pro5-aDG cells, alpha-DG glycosylation AlphaScreen (IIH6); 0% Pro5, 100% B10-LARGE cell signal | activation, % at 10 µM | hit rate 0.22% among 360,000;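 active means activation of at least 8% versus controls, or a plate z-score of at least 8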;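 further: Pro5 are CHO cells carrying HIG-tagged alpha-DG that lacks glycosylation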
NPR1 activator: GC-A (human) enzyme activation; P16066; hit rate 0.14% among 370,000; activation, % at 10 µM; HEK293 GC-A cells, cGMP TR-FRET, EC30 ANP; 0% at EC30 ANP, 100% saturating ANP; in the data active means activation above about 40%
GC-B act: GC-B (human) receptor activation; P20594; HEK293-GC-B cells, CNP EC30, cGMP TR-FRET; 0% at EC30 CNP, 100% saturating CNP; activation, % at 10 µM; hit rate 0.11% among 370,000;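 active means activation at 10 µM reaching about 35% in either raw or pattern-adjusted values, limit read from the data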
Target sequence (P20594 whole entry, looked up): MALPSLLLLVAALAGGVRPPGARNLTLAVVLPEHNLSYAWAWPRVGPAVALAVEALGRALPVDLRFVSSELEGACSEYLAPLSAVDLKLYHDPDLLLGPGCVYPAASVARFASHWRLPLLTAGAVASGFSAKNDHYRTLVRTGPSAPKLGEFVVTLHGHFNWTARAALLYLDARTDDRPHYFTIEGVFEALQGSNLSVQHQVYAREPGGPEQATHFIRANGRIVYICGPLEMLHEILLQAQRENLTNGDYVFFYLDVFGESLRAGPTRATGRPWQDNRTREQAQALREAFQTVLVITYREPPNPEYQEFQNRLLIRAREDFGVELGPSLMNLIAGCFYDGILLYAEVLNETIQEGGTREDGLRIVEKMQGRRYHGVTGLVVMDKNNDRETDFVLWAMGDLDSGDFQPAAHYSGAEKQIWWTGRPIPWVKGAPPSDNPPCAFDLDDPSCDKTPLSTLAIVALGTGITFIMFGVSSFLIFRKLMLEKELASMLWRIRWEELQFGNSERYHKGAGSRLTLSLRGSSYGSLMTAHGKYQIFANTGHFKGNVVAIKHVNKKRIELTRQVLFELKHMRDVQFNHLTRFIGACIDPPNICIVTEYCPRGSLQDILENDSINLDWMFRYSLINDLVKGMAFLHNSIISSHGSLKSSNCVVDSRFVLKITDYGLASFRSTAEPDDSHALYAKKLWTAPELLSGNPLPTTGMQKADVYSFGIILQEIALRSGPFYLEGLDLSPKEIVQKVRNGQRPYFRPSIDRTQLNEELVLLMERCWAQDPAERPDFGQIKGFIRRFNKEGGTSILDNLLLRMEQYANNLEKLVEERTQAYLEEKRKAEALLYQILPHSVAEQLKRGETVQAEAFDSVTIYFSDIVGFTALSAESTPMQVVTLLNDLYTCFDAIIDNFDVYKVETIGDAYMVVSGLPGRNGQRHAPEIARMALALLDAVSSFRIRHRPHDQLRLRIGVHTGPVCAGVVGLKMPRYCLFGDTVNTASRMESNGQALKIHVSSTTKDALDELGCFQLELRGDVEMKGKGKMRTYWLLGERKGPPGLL
FAS-TE inh conf: FAS thioesterase (human) inhibition, confirmation; shares compounds with FAS-TE inh; recombinant FAS-TE, OMFH fluorogenic substrate, fluorescence; inhibition, % at 15 µM; hit rate 45% among 2,300;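 active means compounds inhibiting the enzyme by at least 50% at 15 µM in any one of the replicates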
aDG conf: confirmation of alpha dystroglycan glycosylation activators; shares compounds with aDG glyco act; Pro5-aDG cells, alpha-DG glycosylation, IIH6 AlphaLISA; scaled to LARGE-overexpressing B10 cells as 100%; activation, % at 10 µM (by protocol); hit rate 17% among 600; AID 651671;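 active means activation of at least 7% in one or more replicates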;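 further: cells exposed to compound for two days before detection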
Of the large screens only hits and unclear results are named; the others gave an inactive call (follow-up assays come after a bar, where shown).

Cc1ccc2nc(-c3ccc(CN4CCC(n5c(=O)[nH]c6ccccc65)CC4)cc3)c(-c3ccccc3)nc2c1	FAS-TE inh 72 | FAS-TE inh conf inactive
C=CCn1c(=O)c(C=Nc2cccc([N+](=O)[O-])c2)c(O)n(CCCC)c1=O	none
CN(Cc1cccc(-c2cccnc2)c1)C(=O)Oc1ccc([N+](=O)[O-])cc1	FAS-TE inh 51 | FAS-TE inh conf inactive
N#Cc1ccc2nc(-c3ccc(CN4CCC(n5c(=O)[nH]c6cc(Cl)ccc65)CC4)cc3)c(-c3ccccc3)nc2c1	none (no result: FAS-TE inh, aDG glyco act)
C=CCn1c(=O)c(C=Nc2c(OC)cccc2[N+](=O)[O-])c(O)n(CCCC)c1=O	FAS-TE inh 70 | FAS-TE inh conf inactive
NP(=O)(Oc1ccccc1Cl)Oc1ccccc1Cl	FAS-TE inh 75 | FAS-TE inh conf 85
CN1C(=O)C[N+]([O-])=C(c2ccccc2)c2cc(Cl)ccc21	none
COc1ccc([N+](=O)[O-])cc1N=Cc1c(O)n(CCc2ccccc2)c(=O)n(C(C)C)c1=O	FAS-TE inh 72 | FAS-TE inh conf inactive
O=c1[nH]c2ccccc2n1C1CCN(Cc2ccc(-c3nc4ccc(F)cc4nc3-c3ccccc3)cc2)CC1	FAS-TE inh 63 | FAS-TE inh conf inactive
O=c1[nH]c2ccccc2n1C1CCN(Cc2ccc(-c3nc4ccccc4nc3-c3ccccc3)cc2)CC1	FAS-TE inh 61 | FAS-TE inh conf inactive
CCN1CCN(c2nc([N+](=O)[O-])nn2C)CC1	none
Cn1cc(C=C(C#N)C#N)c2ccccc21	FAS-TE inh 63 | FAS-TE inh conf inactive
CC(C)C(CN1CCC(C)(c2cccc(O)c2)[C@@H](C)C1)NC(=O)C1Cc2ccc(O)cc2CN1 (stereo partly drawn)	none (no result: FAS-TE inh, aDG glyco act)
O=C1C2CCCN2C(c2ccc(Cl)c(Cl)c2)N1c1ccccn1 (stereo not drawn)	aDG glyco act 7.0 | aDG conf inactive
CCC1(CC)C(=O)N(C)C(=O)NC1=NC	none
CS(=O)(=O)c1ccc(C2=C(CNC(=O)c3ccncc3)[C@H]3CC[C@@H](C2)N3Cc2ccccc2)cc1	none
CCC(=NCCc1c[nH]c2ccccc12)c1c(O)n(C)c(=O)n(C)c1=O	aDG glyco act 5.0 | aDG conf inactive
O=C1NCN(c2ccccc2)C12CCN(C(c1cc3ccccc3o1)c1nnnn1C1CCCCC1)CC2 (stereo not drawn)	aDG glyco act 8.4 | aDG conf inactive
COc1ccc2nc(-c3ccc(CN4CCC(n5c(=O)[nH]c6ccccc65)CC4)cc3)c(-c3ccccc3)nc2c1	FAS-TE inh 76 | FAS-TE inh conf inactive
CN1CCN(c2nc([N+](=O)[O-])nn2C)CC1	aDG glyco act 25 | aDG conf inactive
CCN(CC)C(=O)c1ccc(NC(=O)COc2ccc(-c3nn(C)c(=O)c4ccccc34)cc2)cc1	none
CCCN(CCC)C1CCc2ccc(O)cc2C1 (stereo not drawn)	none
Cc1ccc(-c2cc(C(F)F)n3ncc(C(=O)N4CCC5(CC4)OCCO5)c3n2)cc1	none
Cc1ccc2nc(-c3ccc(CN4CCC(n5nnc6ccccc65)CC4)cc3)c(-c3ccccc3)nc2c1	none (no result: FAS-TE inh, aDG glyco act)
O=c1[nH]c2cc(Cl)ccc2n1C1CCN(Cc2ccc(-c3nc4ccc(F)cc4nc3-c3ccccc3)cc2)CC1	none (no result: FAS-TE inh, aDG glyco act)
C[C@@H]1CC2(CCCC[N+]2(C)C)C[C@H]1C	none
O=C1NCN(c2ccccc2)C12CCN(C(c1ccccc1OC(F)(F)F)c1nnnn1-c1ccc3c(c1)OCCO3)CC2 (stereo not drawn)	FAS-TE inh 82 | FAS-TE inh conf inactive
CN(C)P1(N(C)C)=NC(C(F)(F)F)=NC(C(F)(F)F)=N1	none
CC(C)(C)n1nnnc1C(c1cc2ccccc2o1)N1CCC2(CC1)C(=O)NCN2c1ccccc1 (stereo not drawn)	none
O=C(NCCN1CCC2(CC1)C(=O)NCN2c1ccccc1)c1cc(C(F)(F)F)ccc1C(F)(F)F	none (no result: FAS-TE inh, aDG glyco act)
COc1ccc(-n2nnnc2C(c2ccccc2OC(F)(F)F)N2CCC3(CC2)C(=O)NCN3c2ccccc2)cc1 (stereo not drawn)	FAS-TE inh 60 | FAS-TE inh conf inactive
O=S(=O)(c1cc(Cl)cc(Cl)c1)N1Cc2cc(-c3ccccc3)ccc2-n2nncc2C1	FAS-TE inh 86 | FAS-TE inh conf inactive
COc1ccc(CCn2c(O)c(C=Nc3ccccc3F)c(=O)[nH]c2=O)cc1OC	none
COc1ccc(C(c2nnnn2-c2ccc(OC)cc2)N2CCC3(CC2)C(=O)NCN3c2ccccc2)cc1 (stereo not drawn)	FAS-TE inh 52 | FAS-TE inh conf inactive
COc1ccc(-n2nnnc2C(c2ccccc2)N2CCC3(CC2)C(=O)NCN3c2ccccc2)cc1 (stereo not drawn)	none

Screening results from PubChem BioAssay.
